In PubChem BioAssay (NCI):
Several values for one entry are separate records, joined by “and”; a condition that tells them apart may be missing. Identical values can stand only once. The panel holds about 83,000 compounds, 20% with a hit somewhere; the sample as a whole holds those more often.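 Interpretation: 100, growth as untreated; towards 0, rising growth inhibition; 0, no net growth; 0 to -100, cell death. Compounds scoring below 10 were considered active.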 Activity calls are given as the source filed them.

test system: MDA-MB-468 breast; assay: NCI-60 one-dose screen, 48 h (100 = growth as untreated, 0 = no growth, -100 = all killed); conditions: 10 µM unless noted

| SMILES | growth |
| --- | --- |
| CCOC(=O)c1ccccc1C(=O)OCC | 81% (inactive) |
| COC(=O)C1=CCCN(C)C1 | 105% (inactive) and 92.8% (inactive) |
| CCN1CC2(CN(CC)C1=S)C(=O)NC(=O)NC2=O | 116% (inactive) |
| CC[C@H](C)[C@H](NC(=O)[C@H]1CCCCN1C)C(=O)N(C)[C@H](C[C@@H](OC(C)=O)c1nc(C(=O)NC23C4C5C2C2C3C4C52C(=O)OC)cs1)C(C)C (stereo not given in full) | -2.75% (active) |
| Clc1ccc2nnnn2n1 | 35.6% (inactive) |
| CC(=O)[O][Hg][c]1c(C)c(C)cc(C)c1C | -79.4% (active) |
| c1cnc2c(c1)ccc1ncccc12 | 109% (inactive) |
| C=CCn1cc(C=C2C(=O)N(C)C(=O)N(C)C2=O)c2ccccc21 | -35.5% (active) |
| COc1cc(C2=NN(c3ccccc3)C(c3sc(N(CCCl)CCCl)nc3Cl)C2)cc(OC)c1OC (stereo not given) | 87.9% (inactive) |
| CCC(/C=C(C)/C=C/C(=O)c1c(O)c(-c2ccc(O)cc2)c[nH]c1=O)CO (stereo not given) | 98.5% (inactive) |
| CC1(C)CN1P(=O)(N1CC1(C)C)N1CC1(C)C (stereo not given) | 106% (inactive) |
| CC(=O)OC1CCC2(C)C(=CCC3C4CC(CN5CC5)C(=O)C4(C)CCC32)C1 (stereo not given) | 1.98% (active) |
| CC(C)(NC(=O)c1nn(CCCCCF)c2ccccc12)c1ccccc1 | 93.9% (inactive) |
| Cn1cc(C(=O)C[n+]2ccccc2)c2ccccc21 | 88% (inactive) |
| COc1ccc2c(c1)c(C1(O)CC(CSC#N)OC1=O)cn2C(=O)c1ccc(Cl)cc1 (stereo not given) | 109% (inactive) |
| COc1cc(CNCCc2ccc(Cl)cc2)cc(OC)c1O | 43.5% (inactive) |
| C=CC[PH+](c1ccccc1)c1ccccc1.C=CC[PH+](c1ccccc1)c1ccccc1.[Pt+2].[S-]c1ncccn1.[S-]c1ncccn1 | -5.58% (active) |
| CCCCC1(CCC)C(=O)NC(=S)NC1=O | 98.7% (inactive) |
| CN1CCC2(CC1)C(C#N)C(=O)NC(=O)C2C#N (stereo not given) | 102% (inactive) |
| COc1ccc(N)cc1N | 101% (inactive) |

| SMILES | growth |
| --- | --- |
| CN(C)C(=O)Oc1ccccc1 | 113% (inactive) |
| COc1cc(N(CCCl)CCCl)ccc1C=Nc1ccccc1C(=O)O | 63.3% (inactive) |
| COC(=O)[C@@H](C)C[C@H](Cc1ccccc1)NC(=O)c1csc([C@@H](C[C@H](C(C)C)N(C)C(=O)C2(NC(=O)[C@H]3CCCCN3C)CC2)OC(C)=O)n1 | -4.03% (active) |
| O=C(O)C1[O][Sb][O]C1C(=O)O (stereo not given) | 95.7% (inactive) |
| NC(N)=NC(N)=Nc1ccc(Cl)cc1 | 111% (inactive) |
| COc1ccc(/C=C(\C)[N+](=O)[O-])cc1OC | -77.3% (active) |
| Nc1ccc2c(c1)Cc1cc(Br)ccc1-2 | 85.2% (inactive) |
| CCC(=O)C(CC(C)[N+](C)(C)C)(c1ccccc1)c1ccccc1 (stereo not given) | 85.5% (inactive) |
| O=C(CCl)Nc1ccc(Cl)cc1 | 18.6% (inactive) |
| CCCCS(=O)(=O)Cl | 104% (inactive) |
| COC(=O)[C@@H](C)C[C@H](Cc1ccccc1)NC(=O)c1csc([C@@H](C[C@H](C(C)C)N(C)C(=O)[C@@H](NC(=O)C23CC(NC(C)=O)(C2)C3)C2CC2)OC(C)=O)n1 | 3.05% (active) |
| CCCCCCCCC(CO)NCCc1ccccc1 (stereo not given) | 100% (inactive) |
| Oc1ccccc1C=NCCN=Cc1ccccc1O.[Fe] | 64.3% (inactive) |
| S=P(NC1CCCCC1)(N1CC1)N1CC1 | 103% (inactive) |
| ClCc1ccc2ccccc2n1 | 84.1% (inactive) |
| Clc1ccc(COC(Cn2ccnc2)c2ccc(Cl)cc2Cl)c(Cl)c1 (stereo not given) | 33.3% (inactive) |
| O=C(CC1(O)C(=O)Nc2ccc(Cl)cc21)c1ccc(C(=O)NCC2CCC3(CC2)OOC2(CCCCC2)OO3)cc1 (stereo not given) | 18% (inactive) |
| CCCCCCCCCCCCCCCCCC1OC[C@H](COC(=O)O[C@@H](C(=O)O[C@H]2C[C@@]3(O)[C@@H](OC(=O)c4ccccc4)[C@@H]4[C@]5(OC(C)=O)CO[C@@H]5C[C@H](O)[C@@]4(C)C(=O)[C@H](OC(C)=O)C(=C2C)C3(C)C)[C@@H](NC(=O)c2ccccc2)c2ccccc2)O1 (stereo not given in full) | 0.893% (active) |
| COC(=O)[C@H](Cc1ccccc1)NC(=O)c1csc([C@@H](C[C@H](C(C)C)N(C)C(=O)[C@@H](NC(=O)[C@H]2CCCN2C)C2CC2)OC(C)=O)n1 | -5.59% (active) |
| Nc1ncnc2n[nH]nc12 | 51.6% (inactive) |
